# Screening results (PubChem BioAssay)
# The sample as a whole holds a higher share of hits than the screen did.
# DUX4 inh: blocks DUX4-driven transcriptional activation | 293T-iDUX4 ZSCAN4-Gaussia luciferase reporter, 24 h; hits give low values | activity change, negative = inhibition, % (test concentration not listed) | 0.8% of 37,000 active;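 active means mean inhibition of at least 10% in the main channel, exceeding the control channel by a set limit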;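 further: 0% = median of neutral control wells and -100% = median of positive control wells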
# * hit, by the source's call; ! = not confirmed by another sample.
SMILES,DUX4 inh
COc1ccc(S(=O)(=O)N2[C@@H]3CNC[C@H]2C3c2ccc(-c3ccccc3F)cc2)cc1 (stereo partly drawn),4.0
CC(C)CC#Cc1cnc2c(c1)C(=O)N([C@H](C)CO)C[C@H](C)[C@H](CN(C)C(=O)c1cccnc1)O2,-0.5
O=C(C[C@@H]1C[C@@H]2c3cc(NC(=O)Cc4ccncc4)ccc3O[C@@H]2[C@@H](CO)O1)NCCc1ccccc1,2.9
COc1ccc2c3c(n(C)c2c1)[C@@H](CO)N(Cc1ccccc1F)CC31CCN(C(C)=O)CC1,5.5
OC[C@@H]1Nc2ccc(C#Cc3cccc(F)c3)cc2[C@H]2NCC[C@@H]12,7.2
Cc1ccc(S(=O)(=O)N2[C@@H]3CNC[C@H]2C3c2ccc(-c3ccc(C#N)cc3)cc2)cc1 (stereo partly drawn),17.1
C[C@@H]1CN([C@@H](C)CO)C(=O)c2c(c3ccccc3n2C)-c2ccccc2CO[C@@H]1CN(C)C,-6.6
COc1cccc(CN2CC3(C2)[C@H](c2ccccc2)[C@@H](CO)N3Cc2ccccc2OC)c1,-35.9*
O=S(=O)(c1ccccc1)N1[C@@H]2CNC[C@H]1C2c1ccc(-c2cccnc2)cc1 (stereo partly drawn),-11.5*!
COc1ccc(C#Cc2ccc([C@H]3[C@H](CO)N4CCCCN(S(=O)(=O)c5ccccc5)C[C@@H]34)cc2)cc1,-30.2*
O=S(=O)(c1ccc(F)cc1)N1CCCCN2[C@H](CO)[C@@H](c3ccc(C#CC4CC4)cc3)[C@@H]2C1,-9.2
O=S(=O)(c1cccs1)N1CCCCN2[C@H](CO)[C@@H](c3ccc(Br)cc3)[C@H]2C1,-8.6
CNC(=O)C[C@H]1CC[C@@H]2[C@H](COC[C@H](O)CN2S(=O)(=O)c2ccccc2Cl)O1,5.6
Cc1ccccc1-c1ccc([C@@H]2[C@H]3CN(C(=O)c4cccnc4)CC(=O)N3[C@H]2CO)cc1,1.2
COc1cccc(S(=O)(=O)N2CCCCN3[C@@H](CO)[C@H](c4ccc(-c5cccnc5)cc4)[C@@H]3C2)c1,-3.8
CC(C)CC#Cc1ccc2c(c1)O[C@@H](CN(C)C(=O)Cc1ccncc1)[C@@H](C)CN([C@@H](C)CO)S2(=O)=O,4.0
CCC(=O)N1CC(=O)N2[C@H](C1)[C@H](c1ccc(C3=CCCCC3)cc1)[C@@H]2CO,1.3
O=C1N[C@@H](c2ccccc2)COCc2cn(nn2)CC[C@@H]1Cc1ccc(-c2ccccc2)cc1,-0.4
O=C1NCCOCc2cn(nn2)CC[C@H]1Cc1ccc(F)cc1,-3.5
COc1cccc(CN2[C@@H](CO)[C@H](c3ccccc3)C23CN(Cc2ccccc2OC)C3)c1,-44.5*
COc1ccc(C#Cc2ccc([C@@H]3[C@@H](CO)N4CCCCN(S(=O)(=O)c5ccccc5)C[C@H]34)cc2)cc1,-5.1
O=S(=O)(c1cccs1)N1CCCCN2[C@H](C1)[C@H](c1ccc(Br)cc1)[C@@H]2CO,-7.4
Cc1cccc(-c2ccc(C3[C@@H]4CNC[C@H]3N4)cc2)c1 (stereo partly drawn),-3.2
O=C(C1CC1)N1CCCCN2[C@H](CO)[C@@H](c3ccc(-c4cccc(F)c4)cc3)[C@@H]2C1,-23.2*
C[C@H]1CC=CC[C@H](c2ccc3c(c2)OCO3)NC(=O)[C@H](Cc2ccccc2)N(C)C(=O)c2ccccc2O1 (mixture of isomers),2.4
SMILES,DUX4 inh
O=C(C[C@@H]1CC[C@@H]2[C@H](COC[C@@H](O)CN2Cc2cccc(F)c2)O1)NCCc1ccncc1,8.6
CCN(C[C@@H]1[C@@H](c2ccccc2)[C@@H](CO)N1CC1CC1)C(=O)c1ccccc1F,-0.4
COc1ccc(NC(=O)N2CCCCN3[C@H](C2)[C@H](c2ccc(C#CCC(C)C)cc2)[C@@H]3CO)cc1,15.3
COc1cc(CN2CC3(CCN(C(=O)NC(C)C)CC3)c3c(n(C)c4cc(OC)ccc34)[C@H]2CO)cc(OC)c1,1.0
COc1ccc2c3c(n(C)c2c1)[C@H](CO)N(C(C)=O)CC31CN(C(=O)c2ccccc2)C1,-30.2*
CCCC#Cc1ccc([C@H]2[C@H]3CN(C(=O)Nc4ccccc4)CC(=O)N3[C@H]2CO)cc1,12.6
C[C@@H]1CN([C@H](C)CO)C(=O)c2c(c3ccccc3n2C)-c2ccccc2CO[C@H]1CN(C)C(=O)c1cc(Cl)cc(Cl)c1,-40.9*
CN1c2ccc(-c3cccc(F)c3)cc2[C@H]2[C@H](CCN2C(=O)c2ccncc2)[C@@H]1CO,-0.9
O=C(c1cccc(F)c1)N1CC[C@@H]2[C@H]1c1cc(-c3ccccc3F)ccc1N[C@@H]2CO,1.1
CCCC#Cc1ccc([C@H]2[C@H]3CN(S(=O)(=O)Cc4ccccc4)CCCCN3[C@H]2CO)cc1,11.1
COc1cccc(S(=O)(=O)Nc2ccc3c(c2)C(=O)N(C)[C@H]2CC[C@H](CC(=O)O)O[C@@H]2CO3)c1,10.5
CC(=O)N1CCCCN2[C@H](CO)[C@@H](c3ccc(C#Cc4ccccc4F)cc3)[C@H]2C1,-7.4
CO[C@@H]1CC[C@H]2CCOc3ccc(C#N)cc3C(=O)N(C)[C@H](C)C(=O)N(C)C[C@H]1O2,4.0
O=C(Cc1ccccc1)N1CC[C@@H]2[C@@H](CO)Nc3ccc(-c4ccccc4F)cc3[C@@H]21,8.5
CO[C@H](CN(C)S(=O)(=O)c1ccc(Cl)cc1)[C@H](C)CN(C(=O)Nc1ccccc1F)[C@@H](C)CO,2.2
